Results from PubChem BioAssay (Tox21).
Records with an inconclusive call do not appear. The source made the active and inactive calls. Unless noted, calls follow the shape of the dose curve; as a rule, active = well fitted curve in the direction sought with a large enough effect in the repeat runs; inconclusive = weak or mixed curves; inactive = no such curve, though single readings can be large; an effect the other way counts as inactive or inconclusive.

Tests used:
[1] = target: Retinoic acid receptor RXR-alpha (Homo sapiens) (UniProt P19793); test: qHTS assay to identify small molecule agonists of the RXR signaling pathway (AID 1159527; calls by dose curve; also: nearly all actives have a fitted effect of over 35% in size; also: potency is read from the fitted curve at half-maximal effect)
Retinoic acid receptor RXR-alpha (Homo sapiens), sequence (P19793 whole entry, looked up): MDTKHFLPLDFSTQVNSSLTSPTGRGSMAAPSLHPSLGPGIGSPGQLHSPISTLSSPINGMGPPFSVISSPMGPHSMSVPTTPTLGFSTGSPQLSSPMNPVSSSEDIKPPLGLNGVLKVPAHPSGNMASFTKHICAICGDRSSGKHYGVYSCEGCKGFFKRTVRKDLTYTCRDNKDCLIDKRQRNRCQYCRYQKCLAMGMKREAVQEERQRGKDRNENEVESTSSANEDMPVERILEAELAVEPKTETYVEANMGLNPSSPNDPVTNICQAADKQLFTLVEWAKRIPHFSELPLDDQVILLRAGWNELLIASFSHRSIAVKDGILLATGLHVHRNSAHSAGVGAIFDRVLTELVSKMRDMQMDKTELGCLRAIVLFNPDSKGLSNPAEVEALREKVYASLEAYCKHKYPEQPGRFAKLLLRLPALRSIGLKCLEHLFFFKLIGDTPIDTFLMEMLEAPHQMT
Procedure, shortened: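 Agonist mode; 9-cis retinoic acid positive control. HEK 293T UAS-bla reporter cells, 2% charcoal-stripped FBS, 16 hr compound exposure at 37 C/5% CO2. LiveBLAzer B/G FRET substrate 2 hr RT; ex 405, em 460/530 nm.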

[2] = qHTS assay to identify small molecule agonists of the RXR signaling pathway - cell viability counter screen (AID 1159529); also: series mostly up to about 77 µM; nearly all actives have a fitted effect of over 50% in size
Procedure, shortened: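 Luminescence from CellTiter-Glo (30 min, RT) measured viability in the same wells as the beta-lactamase reporter readout. Cells: GeneBLAzer RXR-alpha HEK 293T, 2% charcoal-stripped FBS. Compound exposure 16 hr, 37 C.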

[3] = qHTS assay to identify small molecule antagonists of the retinoid acid receptor (RAR) signaling pathway - cell viability counter screen (AID 1159551); also: nearly all actives have a fitted effect of over 35% in size
Procedure, shortened: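 C3RL4 cells were seeded overnight at 37 C, then treated with compounds plus 1 uM (final) retinol for 6 h at 37 C. Viability was read as ATP by CellTiter-Glo luminescence after 30 min at room temperature.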

[4] = qHTS assay to identify small molecule antagonists of the retinoic acid receptor (RAR) signaling pathway (AID 1159552; also: nearly all actives have a fitted effect of over 50% in size)
Procedure, shortened: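 Luminescence from a RARE luciferase reporter in C3RL4 cells served as read-out. Cells received compounds together with 1 uM final retinol and incubated 6 hr at 37 C before detection reagent was added for 30 min at room temperature.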

[5] = qHTS assay to identify small molecule agonists of the retinoic acid receptor (RAR) signaling pathway (AID 1159553)
Procedure, shortened: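 C3RL4 cells carrying a RARE luciferase reporter were plated overnight at 37 C, then exposed to compounds in DMSO for 6 hr at 37 C and 5% CO2. Luminescence was read 30 min after luciferase reagent addition at room temperature.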

[6] = qHTS assay to identify small molecule antagonists of the estrogen related receptor (ERR) signaling pathway from Tox21 library - cell viability counter screen (AID 1224834); also: nearly all actives have a fitted effect of over 30% in size
Procedure, shortened: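 ERR reporter cells were plated 6 h before compound addition, then exposed to test compounds in DMSO for 17.5 h at 37 C. Viability was read as CellTiter-Fluor fluorescence after a 30-minute incubation at 37 C.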

[7] = target: Luciferin 4-monooxygenase (Photinus pyralis) (UniProt P08659); test: qHTS assay to identify small molecule inhibitors of firefly luciferase (AID 1224835); also: series mostly up to about 120 µM; nearly all actives have a fitted effect of over 25% in size
Luciferin 4-monooxygenase (Photinus pyralis), sequence (P08659 whole entry, looked up): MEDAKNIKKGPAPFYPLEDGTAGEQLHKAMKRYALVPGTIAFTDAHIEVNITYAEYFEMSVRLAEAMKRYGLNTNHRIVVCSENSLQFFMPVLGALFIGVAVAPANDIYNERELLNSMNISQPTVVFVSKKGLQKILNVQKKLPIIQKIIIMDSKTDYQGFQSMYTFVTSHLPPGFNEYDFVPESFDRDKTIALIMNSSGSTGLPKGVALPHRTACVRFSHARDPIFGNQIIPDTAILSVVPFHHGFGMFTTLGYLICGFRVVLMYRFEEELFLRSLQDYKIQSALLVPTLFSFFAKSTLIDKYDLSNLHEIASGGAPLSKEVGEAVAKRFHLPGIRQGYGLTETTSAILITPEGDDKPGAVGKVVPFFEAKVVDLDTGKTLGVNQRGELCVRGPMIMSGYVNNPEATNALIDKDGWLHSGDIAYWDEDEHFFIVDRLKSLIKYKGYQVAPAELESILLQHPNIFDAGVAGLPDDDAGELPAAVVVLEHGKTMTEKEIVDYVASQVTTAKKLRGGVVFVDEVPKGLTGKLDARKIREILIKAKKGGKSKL
Procedure, shortened: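 Quantitative HTS format; KM concentrations of both substrates. Purified P. pyralis FLuc activity quantified from luminescence images.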

[8] = qHTS assay to identify small molecule agonists of the constitutive androstane receptor (CAR) signaling pathway - cell viability counter screen (AID 1224836); also: series mostly up to about 92 µM; nearly all actives have a fitted effect of over 45% in size
Procedure, shortened: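 Viability read-out: CellTiter-Fluor fluorescence after 23 h compound exposure at 37 C/5% CO2 in double-stable HepG2-CYP2B6-hCAR cells, with PK11195 present at 0.75 uM final; compounds tested in 15-point titration.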

[9] = qHTS assay to identify small molecule antagonists of the constitutive androstane receptor (CAR) signaling pathway - cell viability counter screen (AID 1224837); also: series mostly up to about 92 µM; nearly all actives have a fitted effect of over 45% in size
Procedure, shortened: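 HepG2 cells stably expressing hCAR and a CYP2B6-2.2kb reporter were plated and pre-incubated 4 hr at 37 C/5% CO2, then given compounds at 15 concentrations plus 50 nM CITCO (final). After 23 hr, viability was read by CellTiter-Fluor fluorescence.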

[10] = target: Nuclear receptor subfamily 1 group I member 3 (Homo sapiens) (UniProt Q14994); test: qHTS assay to identify small molecule antagonists of the constitutive androstane receptor (CAR) signaling pathway (AID 1224838); also: nearly all actives have a fitted effect of over 40% in size
Nuclear receptor subfamily 1 group I member 3 (Homo sapiens), sequence (Q14994 whole entry, looked up): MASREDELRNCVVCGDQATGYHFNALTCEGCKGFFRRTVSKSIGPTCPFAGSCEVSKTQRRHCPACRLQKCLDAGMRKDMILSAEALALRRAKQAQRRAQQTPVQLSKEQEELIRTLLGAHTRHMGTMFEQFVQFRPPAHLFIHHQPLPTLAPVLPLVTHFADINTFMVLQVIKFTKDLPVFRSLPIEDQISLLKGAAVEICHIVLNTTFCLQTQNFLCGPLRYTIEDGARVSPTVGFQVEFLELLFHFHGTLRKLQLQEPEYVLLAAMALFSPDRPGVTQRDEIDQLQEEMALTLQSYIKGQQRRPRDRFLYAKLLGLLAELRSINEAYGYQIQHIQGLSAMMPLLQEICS
Procedure, shortened: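 HepG2 cells stably co-transfected with hCAR and a CYP2B6-2.2kb luciferase reporter were seeded 4 h before compound addition at 15 concentrations. Cells were stimulated with 50 nM CITCO (final) for 24 h at 37 C; luciferase luminescence was then read.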

[11] = target: Nuclear receptor subfamily 1 group I member 3 (Homo sapiens) (UniProt Q14994); test: qHTS assay to identify small molecule agonists of the constitutive androstane receptor (CAR) signaling pathway (AID 1224839);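 also: HepG2 cells stably carrying human CAR and a CYP2B6 luciferase reporter; series mostly up to about 92 µM; nearly all actives have a fitted effect of over 15% in size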
Procedure, shortened: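 Luminescence read-out (ONE-Glo, 30 min, room temperature) from double-stable HepG2-CYP2B6-hCAR cells exposed 24 h to 15-point compound series in presence of 0.75 uM PK11195 final.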

[12] = qHTS assay to identify small molecule antagonists of the estrogen related receptor signaling pathway with the pleiotropic PPARgamma coactivator (PGC) from Tox21 10K library - cell viability counter screen (AID 1224840; active = well fitted cell-killing curve with a large enough effect in the repeat runs, not every such curve was filed as active; also: nearly all actives have a fitted effect of over 40% in size)
Procedure, shortened: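 PGC/ERR cells were seeded at 2,000 cells/well and left 6 hours at 37 C/5% CO2 before pin-tool addition of compounds in DMSO. After 17.5 hours at 37 C, CellTiter-Fluor was added and fluorescence read 30 minutes later.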

[13] = qHTS assay to identify small molecule agonists of the hypoxia (HIF-1) signaling pathway - cell viability counter screen (AID 1224844; calls by dose curve; also: nearly all actives have a fitted effect of over 50% in size)
Procedure, shortened: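 HRE-bla ME-180 cells in medium with 0.5% dialyzed FBS were preincubated 5 hrs at 37C, exposed to compounds for 17 hrs, then viability was read as CellTiter-Glo luminescence after 30 min at room temperature, in the reporter wells.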

[14] = qHTS assay to identify small molecule agonists of H2AX (AID 1224845; active = well fitted activation curve with a large enough effect in the signal ratio in the repeat runs, not every such curve was filed as active; the % refers to the signal ratio)
Procedure, shortened: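 Wild-type CHO-K1 cells plated overnight, then exposed 3 hr at 37C to compounds at 15 concentrations (0.76% DMSO). Lysed, then HTRF anti-pH2AX(S139)-cryptate/anti-H2AX-d2 detection after 24 hr at room temperature; emissions 665 and 620 nm.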

[15] = qHTS assay to identify small molecule agonists of the hypoxia (HIF-1) signaling pathway (AID 1224846; active = well fitted activation curve with a large enough effect in the signal ratio in the repeat runs, not every such curve was filed as active; the % refers to the signal ratio)
Procedure, shortened: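 HRE-bla ME-180 cells (beta-lactamase reporter under hypoxia response element) were plated at 2,000 cells/well in medium with 0.5% dialyzed FBS, rested 5 hrs, then given compounds in DMSO for 17 hrs at 37C, 5% CO2. Reporter induction was read with CCF4-AM FRET substrate.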

[16] = qHTS assay to identify small molecule agonists of H2AX - cell viability counter screen (AID 1224847; calls by dose curve; also: top concentration of the series differs between compounds; nearly all actives have a fitted effect of over 30% in size)
Procedure, shortened: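 CHO-K1 wt, 1000 cells/well, o/n 37C; cpds 15 conc, 3 h 37C, 0.76% DMSO; CellTiter-Glo, 30 min RT, luminescence.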

[17] = target: Thyrotropin receptor (Homo sapiens) (UniProt P16473); test: qHTS assay to identify small molecule agonists of the thyroid stimulating hormone receptor (TSHR) signaling pathway (AID 1224843; calls by dose curve; also: nearly all actives have a fitted effect of over 45% in size)
Thyrotropin receptor (Homo sapiens), sequence (P16473 whole entry, looked up): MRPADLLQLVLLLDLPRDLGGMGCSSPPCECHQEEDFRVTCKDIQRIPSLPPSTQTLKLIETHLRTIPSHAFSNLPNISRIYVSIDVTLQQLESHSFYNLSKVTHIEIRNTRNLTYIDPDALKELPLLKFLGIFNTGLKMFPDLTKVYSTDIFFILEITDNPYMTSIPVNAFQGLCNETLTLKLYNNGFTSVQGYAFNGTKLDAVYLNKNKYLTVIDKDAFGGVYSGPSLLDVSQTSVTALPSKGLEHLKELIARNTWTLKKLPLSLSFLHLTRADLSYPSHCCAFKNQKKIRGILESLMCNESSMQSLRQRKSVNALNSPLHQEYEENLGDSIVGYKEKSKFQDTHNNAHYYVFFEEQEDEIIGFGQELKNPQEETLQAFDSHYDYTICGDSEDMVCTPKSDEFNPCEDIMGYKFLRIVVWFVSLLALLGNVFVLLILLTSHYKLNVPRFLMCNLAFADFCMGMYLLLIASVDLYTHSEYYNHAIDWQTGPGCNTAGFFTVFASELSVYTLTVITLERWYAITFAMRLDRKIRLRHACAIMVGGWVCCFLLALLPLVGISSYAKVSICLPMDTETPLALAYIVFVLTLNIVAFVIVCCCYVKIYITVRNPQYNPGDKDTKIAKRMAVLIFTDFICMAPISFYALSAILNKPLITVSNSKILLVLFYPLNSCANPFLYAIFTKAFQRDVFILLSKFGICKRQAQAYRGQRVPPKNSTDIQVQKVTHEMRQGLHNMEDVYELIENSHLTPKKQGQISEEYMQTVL
Procedure, shortened: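 Cell line HEK293 with TSHR; density 800/well. Exposure 30 min RT. Readout HTRF cAMP (cAMP-d2/anti-cAMP-cryptate), 1 h RT before reading.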
% is scaled to controls: 0 for no effect and ±100 for the full control effect.

O=C(O)CSCC(=O)NC1CCSC1=O (centres undefined)
inactive: Potency [1] | outcome [2] | outcome [3] | outcome [4] | Potency [5] | outcome [6] | Potency [7] | outcome [8] | outcome [9] | Potency [10] | Potency [11] | outcome [12] | outcome [13] | outcome [14] | outcome [15] | outcome [16]

Cc1c(C(=O)c2c[nH]n(C)c2=O)ccc(S(C)(=O)=O)c1C1=NOCC1
inactive: Potency [1] | outcome [2] | outcome [3] | outcome [4] | Potency [5] | outcome [6] | Potency [7] | outcome [8] | outcome [9] | Potency [10] | Potency [11] | outcome [12] | outcome [13] | outcome [14] | outcome [15] | outcome [16]

CC(C)C1OCCN1CCOC(=O)NCCCCCCNC(=O)OCCN1CCOC1C(C)C (centres undefined)
inactive: Potency [1] | outcome [2] | outcome [3] | outcome [4] | Potency [5] | outcome [6] | Potency [7] | outcome [8] | outcome [9] | Potency [10] | Potency [11] | outcome [12] | outcome [17] | outcome [13] | outcome [14] | outcome [15] | outcome [16]

CN1C[C@@H]2C[C@H]1CN2c1cc2c(cc1F)c(=O)c(C(=O)O)cn2C1CC1
inactive: activation [1] 12.3% [at 15.8 µM] | activity change, negative = cytotoxicity [2] 0.369% [at 15.8 µM] | activity change, negative = cytotoxicity [3] -0.0754% [at 19 µM] | activity, negative = inhibition [4] 0.455% [at 19 µM] | Potency [5] | viability change, negative = cytotoxic [6] 5.48% [at 19 µM] | activity change, negative = inhibition [7] 0.0867% [at 23.6 µM] | viability change, negative = cytotoxic [8] -2.13% [at 19 µM] | activity change, negative = cytotoxicity [9] -13.4% [at 19 µM] | activity, negative = inhibition [10] -6.55% [at 19 µM] | activation [11] -4.55% [at 19 µM] | viability change, negative = cytotoxic [12] 6.5% [at 19 µM] | activation [17] 1.11% [at 19 µM] | activity change, negative = cytotoxicity [13] 12.6% [at 15.8 µM] | activation (H2AX phosphorylation) [14] -0.432% [at 31.6 µM] | activation [15] -0.622% [at 15.8 µM] | activity change, negative = cytotoxicity [16] 4.25% [at 31.6 µM]

CCCCOCCOC(=O)COc1ccc(Cl)cc1Cl
inactive: Potency [1] | outcome [2] | outcome [3] | outcome [4] | Potency [5] | outcome [6] | Potency [7] | outcome [8] | outcome [9] | Potency [10] | Potency [11] | outcome [12] | outcome [13] | outcome [14] | outcome [15] | outcome [16]

CC(C)c1ccc(C=O)cc1
inactive: outcome [2] | outcome [3] | outcome [4] | Potency [5] | outcome [6] | Potency [7] | outcome [8] | outcome [9] | Potency [10] | Potency [11] | outcome [12] | outcome [17] | outcome [14] | outcome [15] | outcome [16]
active: Potency [1] 43.6 µM

Cc1ccnc(N)c1
inactive: Potency [1] | outcome [2] | outcome [3] | outcome [4] | Potency [5] | outcome [6] | Potency [7] | outcome [8] | outcome [9] | Potency [10] | Potency [11] | outcome [12] | outcome [17] | outcome [13] | outcome [15] | outcome [16]

CCCCCCCCCOC(=O)CCCCC(=O)OCCCCCCC
inactive: Potency [1] | outcome [2] | outcome [3] | outcome [4] | Potency [5] | outcome [6] | Potency [7] | outcome [8] | outcome [9] | Potency [10] | Potency [11] | outcome [12] | outcome [14] | outcome [15] | outcome [16]
